# Values joined by “and” are separate entries in the source; they are usually repeats but may differ in a detail not shown here. Equal entries are not always repeated. Records with an inconclusive call do not appear. Entries that show only a call come without a potency. Some structures have more than one record in an assay (separate samples or runs), and their calls can disagree. Active and inactive are the calls of the source. Unless noted, calls follow the shape of the dose curve; as a rule, active = well fitted curve in the direction sought with a large enough effect in the repeat runs; inconclusive = weak or mixed curves; inactive = no such curve, though single readings can be large; an effect the other way counts as inactive or inconclusive.
# Assays:
# [1] = qHTS assay to identify aromatase inhibitors - cell viability counter screen (AID 743084);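 also: cells stimulated with testosterone during compound exposure; nearly all actives have a fitted effect of over 55% in size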; also: potency is read from the fitted curve at half-maximal effect
# [2] = qHTS assay to identify small molecule that activate the aryl hydrocarbon receptor (AhR) signaling pathway - cell viability counter screen (AID 743086); also: nearly all actives have a fitted effect of over 45% in size; also: potency is read from the fitted curve at half-maximal effect
# Summary of the method: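 HepG2-AhR-luc (HG2L7.5c1) cells, 4000/well, treated 24 h at 37 C with compound; viability measured as CellTiter-Fluor fluorescence after 30 min in the same wells as the luciferase read.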
# [3] = qHTS assay to identify small molecule antagonists of the peroxisome proliferator-activated receptor gamma (PPARg) signaling pathway - cell viability counter screen (AID 743194); also: nearly all actives have a fitted effect of over 55% in size; also: potency is read from the fitted curve at half-maximal effect
# Summary of the method: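 Cytotoxicity counter screen in PPARg-bla HEK293H cells, same wells as reporter assay. Compounds plus 50 nM rosiglitazone (final) for 17 h at 37 C, then viability read by CellTiter-Glo luminescence.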
# [4] = qHTS assay for small molecule agonists of the antioxidant response element (ARE) signaling pathway - cell viability counter screen (AID 743203; calls by dose curve; also: nearly all actives have a fitted effect of over 55% in size; also: potency is read from the fitted curve at half-maximal effect)
# Summary of the method: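 Following 16 hrs of compound treatment at 37C, HepG2 cells with an ARE-controlled beta-lactamase gene were lysed with CellTiter-Glo. Luminescence was read after 30 min at room temperature.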
# [5] = qHTS assay for small molecule activators of the heat shock response signaling pathway - cell viability counter screen (AID 743209); also: nearly all actives have a fitted effect of over 50% in size; also: potency is read from the fitted curve at half-maximal effect
# Summary of the method: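 Readout: CellTiter-Glo luminescence, 30 min at room temperature. System: HSE-bla HeLa cells, 1500/well, plated overnight. Treatment: compounds in DMSO, 5 h at 37 C.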
# [6] = qHTS assay for small molecule activators of the heat shock response signaling pathway (AID 743210; active = well fitted activation curve with a large enough effect in the signal ratio in the repeat runs, with a control signal flat, not every such curve was filed as active; the % refers to the signal ratio;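 also: HeLa cells with beta-lactamase reporter driven by heat shock elements; series mostly up to about 63 µM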)
# Summary of the method: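 Quantitative high-throughput format using an engineered HeLa line in which heat shock response elements drive beta-lactamase; after 5 h with compound, cells received a B/G FRET substrate and fluorescence was read.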
# [7] = qHTS assay for small molecule agonists of the antioxidant response element (ARE) signaling pathway (AID 743202; active = well fitted activation curve with a large enough effect in the signal ratio in the repeat runs, not every such curve was filed as active; the % refers to the signal ratio; also: potency is read from the fitted curve at half-maximal effect)
# Summary of the method: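 Agonist mode reporter screen: HepG2 cells with ARE-controlled beta-lactamase are incubated with test compounds for 16 h at 37 C, and beta-lactamase activity is measured as fluorescence of cleaved B/G FRET substrate.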
# [8] = molecular target: Peroxisome proliferator-activated receptor gamma (Homo sapiens) (UniProt P37231); test: qHTS assay to identify small molecule agonists of the peroxisome proliferator-activated receptor gamma (PPARg) signaling pathway (AID 743094; active = well fitted activation curve with a large enough effect in the signal ratio in the repeat runs, not every such curve was filed as active; the % refers to the signal ratio; also: potency is read from the fitted curve at half-maximal effect)
# Summary of the method: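 Compounds dissolved in DMSO were added to PPARg UAS-bla HEK293H cells for 17 h at 37C, and reporter expression was quantified by fluorescence intensity after 1 h with LiveBLAzer B/G FRET substrate.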
# [9] = molecular target: Peroxisome proliferator-activated receptor gamma (Homo sapiens) (UniProt P37231); test: qHTS assay to identify small molecule antagonists of the peroxisome proliferator-activated receptor gamma (PPARg) signaling pathway (AID 743191; calls by dose curve; also: series mostly up to about 63 µM; nearly all actives have a fitted effect of over 30% in size)
# Summary of the method: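 GeneBLAzer PPARg UAS-bla HEK293H cells, 5 h post-plating, exposed to compounds 17 h at 37C. LiveBLAzer B/G FRET substrate added for 1 h at room temperature; beta-lactamase reporter read by fluorescence intensity.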
# [10] = molecular target: Aryl hydrocarbon receptor (Homo sapiens) (UniProt P35869); test: qHTS assay to identify small molecule that activate the aryl hydrocarbon receptor (AhR) signaling pathway (AID 743085); also: potency is read from the fitted curve at half-maximal effect; nearly all actives have a fitted effect of over 15% in size
# Summary of the method: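 Stably transfected human liver carcinoma cells (HG2L7.5c1; 20 DRE-firefly luciferase) were incubated 5 h, dosed, and kept 24 h at 37C. Agonism was scored from increased luciferase luminescence.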
# Peroxisome proliferator-activated receptor gamma (Homo sapiens), sequence (P37231 whole entry, looked up): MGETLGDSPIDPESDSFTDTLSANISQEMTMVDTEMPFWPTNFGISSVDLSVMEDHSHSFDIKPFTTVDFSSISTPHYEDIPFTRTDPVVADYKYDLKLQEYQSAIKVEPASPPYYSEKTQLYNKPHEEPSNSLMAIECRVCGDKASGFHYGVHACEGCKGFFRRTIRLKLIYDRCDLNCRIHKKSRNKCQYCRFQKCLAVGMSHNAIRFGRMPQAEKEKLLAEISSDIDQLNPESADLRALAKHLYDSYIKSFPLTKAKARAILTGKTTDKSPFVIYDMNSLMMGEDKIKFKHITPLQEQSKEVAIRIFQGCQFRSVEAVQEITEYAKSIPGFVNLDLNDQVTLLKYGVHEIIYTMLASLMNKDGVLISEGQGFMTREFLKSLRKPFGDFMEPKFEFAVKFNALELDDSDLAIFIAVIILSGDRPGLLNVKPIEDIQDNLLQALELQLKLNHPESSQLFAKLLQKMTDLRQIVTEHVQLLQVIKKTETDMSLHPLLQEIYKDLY
# Aryl hydrocarbon receptor (Homo sapiens), sequence (P35869 whole entry, looked up): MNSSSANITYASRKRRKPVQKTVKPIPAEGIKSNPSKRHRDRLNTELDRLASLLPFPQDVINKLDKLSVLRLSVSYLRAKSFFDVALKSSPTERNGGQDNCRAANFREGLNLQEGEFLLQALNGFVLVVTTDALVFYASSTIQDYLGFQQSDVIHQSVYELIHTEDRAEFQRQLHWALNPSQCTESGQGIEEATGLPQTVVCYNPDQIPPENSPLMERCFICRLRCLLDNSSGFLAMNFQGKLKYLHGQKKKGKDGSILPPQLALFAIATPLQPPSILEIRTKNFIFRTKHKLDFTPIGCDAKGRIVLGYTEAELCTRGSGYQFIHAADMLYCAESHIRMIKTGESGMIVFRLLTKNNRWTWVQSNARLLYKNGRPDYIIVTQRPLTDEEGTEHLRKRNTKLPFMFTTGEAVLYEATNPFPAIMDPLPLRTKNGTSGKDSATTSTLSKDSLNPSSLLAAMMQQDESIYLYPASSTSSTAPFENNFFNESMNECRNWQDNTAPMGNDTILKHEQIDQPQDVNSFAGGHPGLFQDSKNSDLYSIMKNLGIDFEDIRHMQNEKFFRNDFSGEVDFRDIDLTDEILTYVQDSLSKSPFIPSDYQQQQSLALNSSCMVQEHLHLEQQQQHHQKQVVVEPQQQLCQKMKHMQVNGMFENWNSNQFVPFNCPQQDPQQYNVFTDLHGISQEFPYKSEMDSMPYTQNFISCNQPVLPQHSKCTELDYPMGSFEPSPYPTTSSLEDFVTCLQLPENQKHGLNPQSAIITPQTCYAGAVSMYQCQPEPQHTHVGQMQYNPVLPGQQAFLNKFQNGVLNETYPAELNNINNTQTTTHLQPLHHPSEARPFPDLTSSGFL
compound,measurement,setting,value
CN1CCN(CCC(=O)N2c3ccccc3Sc3ccc(C(F)(F)F)cc32)CC1,Potency,[1],inactive
same,Potency,[2],18.8 µM (active)
same,Potency,[3],33.5 µM (active)
same,Potency,[4],29.8 µM (active)
same,Potency,[5],inactive
Cc1cc(CCN2CCN(c3nsc4ccccc34)CC2)cc2c1NC(=O)CC2(C)C,Potency,[1],24.3 µM (active)
same,Potency,[2],27.3 µM (active)
same,Potency,[4],21.7 µM (active)
Clc1ccccc1C(c1ccccc1)(c1ccccc1)n1ccnc1,Potency,[1],inactive
same,Potency,[2],inactive and 54.5 µM (active)
same,Potency,[3],24.5 µM (active)
same,Potency,[4],30.6 µM (active)
CCOC(=O)/C=C(C)/C=C/C=C(C)/C=C/c1c(C)cc(OC)c(C)c1C,Potency,[1],inactive
same,Potency,[2],inactive
same,Potency,[3],inactive
same,Potency,[4],inactive
same,Potency,[5],inactive
Nc1ccc(N)c2ccccc12,Potency,[1],3.85 µM (active)
same,Potency,[2],4.32 µM (active)
same,Potency,[3],1.23 µM (active)
same,Potency,[4],0.611 µM (active)
CC(C)OC(=O)c1cc2c(OCC(O)CNC(C)(C)C)cccc2[nH]1 (centres undefined),Potency,[1],inactive
same,Potency,[2],inactive
same,Potency,[4],inactive
same,Potency,[6],inactive
CC(=O)N1CCN(c2ccc(OC[C@H]3CO[C@](Cn4ccnc4)(c4ccc(Cl)cc4Cl)O3)cc2)CC1,Potency,[1],inactive and 61.1 µM (active)
same,Potency,[2],inactive and 27.3 µM (active)
same,Potency,[3],43.6 µM (active)
same,Potency,[4],61.1 µM (active)
O=C(O)c1cc(O)c2c(c1)C(=O)c1cccc(O)c1C2=O,Potency,[1],inactive
same,Potency,[2],inactive
same,Potency,[3],inactive
same,Potency,[7],25.1 µM (active)
same,Potency,[5],inactive
same,Potency,[6],inactive
O=C1Cc2cc(CCN3CCN(c4nsc5ccccc45)CC3)c(Cl)cc2N1,Potency,[1],inactive and 26.6 µM (active)
same,Potency,[2],inactive
same,Potency,[5],inactive
Cc1c(C)c2c(c(C)c1OC(=O)CCC(=O)O)CC[C@@](C)(CCC[C@H](C)CCC[C@H](C)CCCC(C)C)O2,Potency,[1],inactive
same,Potency,[2],inactive
same,Potency,[3],inactive
same,Potency,[4],inactive
same,Potency,[5],inactive
same,Potency,[6],inactive
C=C(C)C(=O)OCC(O)COc1ccc(C(C)(C)c2ccc(OCC(O)COC(=O)C(=C)C)cc2)cc1 (centres undefined),Potency,[1],61.1 µM (active)
same,Potency,[2],inactive
same,Potency,[4],inactive
S=c1[nH]c2ccccc2s1,Potency,[1],inactive
same,Potency,[2],inactive
same,Potency,[4],inactive
Cc1onc(-c2ccccc2Cl)c1C(=O)N[C@@H]1C(=O)N2[C@@H]1SC(C)(C)[C@@H]2C(=O)O,Potency,[1],inactive
same,Potency,[2],inactive
same,Potency,[3],inactive
same,Potency,[4],inactive
same,Potency,[5],inactive
same,Potency,[6],inactive
CCc1oc2ccccc2c1C(=O)c1cc(Br)c(O)c(Br)c1,Potency,[1],inactive
same,Potency,[2],inactive
same,Potency,[4],23.7 µM (active)
same,Potency,[5],inactive
CCCCCCCCCOC(=O)c1ccc(O)cc1,Potency,[1],30.2 µM (active)
same,Potency,[2],inactive
same,Potency,[4],60.3 µM (active)
same,Potency,[5],24.2 µM (active)
COc1cccc2c1C(=O)c1c(O)c3c(c(O)c1C2=O)C[C@@](O)(C(=O)CO)C[C@@H]3O[C@H]1C[C@H](N)[C@H](O[C@@H]2CCCCO2)[C@H](C)O1,Potency,[1],13.3 µM (active)
same,Potency,[2],6.68 µM (active)
same,Potency,[6],inactive
CN(C/C=C/C#CC(C)(C)C)Cc1cccc2ccccc12,Potency,[1],inactive
same,Potency,[2],inactive
same,Potency,[3],inactive
same,Potency,[4],inactive
same,Potency,[5],inactive
same,Potency,[6],inactive
Nc1ccc2cc(S(=O)(=O)O)cc(O)c2c1N=Nc1ccccc1C(F)(F)F,Potency,[1],17.2 µM (active)
same,Potency,[8],inactive
same,Potency,[9],inactive
same,Potency,[7],inactive
same,Potency,[4],inactive
same,Potency,[5],inactive
same,Potency,[6],inactive
CC(C)(C)c1ccc(C(=O)O)cc1,Potency,[1],inactive
same,Potency,[2],inactive
same,Potency,[3],inactive
same,Potency,[7],inactive
same,Potency,[4],inactive
same,Potency,[5],inactive
CCC(C)Nc1ccc(NC(C)CC)cc1 (centres undefined),Potency,[1],8.8 µM (active)
same,Potency,[2],55.5 µM (active)
same,Potency,[3],12.5 µM (active)
same,Potency,[4],7.84 µM (active)
same,Potency,[5],22.3 µM (active)
CC1=NC(C)OC1C (centres undefined),Potency,[1],inactive
same,Potency,[2],inactive
same,Potency,[3],inactive
same,Potency,[7],30.6 µM (active)
same,Potency,[4],inactive
same,Potency,[5],inactive
CCCCCCCCCCCCCCCCCC[N+](C)(C)C,Potency,[1],27.4 µM (active)
same,Potency,[2],inactive
same,Potency,[3],27.6 µM (active)
same,Potency,[4],48.7 µM (active)
same,Potency,[5],34.8 µM (active)
CC(C)(C)CC(C)(C)c1ccc(O)c(Cc2ccc(Cl)cc2Cl)c1,Potency,[1],inactive
same,Potency,[2],inactive
same,Potency,[4],13.3 µM (active)
same,Potency,[5],23.7 µM (active)
[O-][n+]1ccccc1SSc1cccc[n+]1[O-],Potency,[1],0.188 µM (active)
same,Potency,[8],0.674 µM (active)
same,Potency,[3],inactive
same,Potency,[7],3.66 µM (active)
CCCN(CCC)C(=O)C(CCC(=O)OCCCN1CCN(CCOC(=O)Cc2c(C)n(C(=O)c3ccc(Cl)cc3)c3ccc(OC)cc23)CC1)NC(=O)c1ccccc1 (centres undefined),Potency,[10],29.8 µM (active)
same,Potency,[2],21.1 µM (active)
same,Potency,[7],inactive
same,Potency,[4],inactive
